This is an account of results in PubChem BioAssay AID504727 (Broad Institute, 2011).

A number with no mark means an inactive call. Active and inactive are the calls of the source.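 How the source made its calls: active means fitted half-maximal concentration AC50 at or below ten times the highest valid tested dose, with signal falling as DNA is displaced (actives reach about 34 µM in these data); inconclusive means flat fit at moderate signal loss, or poor fit quality; inactive means the rest, including signal rising instead of falling.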

The nature of the experiment: acridine orange-DNA binding displacement – biochemical, fluorescence polarization, cherry-picked samples, set 2, artefact control for KSHV LANA DNA-binding inhibitor project, dose response (AID 504727). As to conditions: series mostly up to 35 µM.
For `COc1ccccc1CNC(=O)CCS(=O)(=O)c1cccs1`, the AC50 (as a rule, the concentration at which the activity in the assay is half-maximal) is “inactive”.
As for `O=C(c1coc(=O)c(Br)c1)N1CCCc2ccccc21`, the AC50 entry is “inactive”.
With `O=C1c2ccccc2C(Nc2ccc3c(c2)OCCO3)N1Cc1ccc2c(c1)OCO2` (stereo not drawn), the AC50 entry was “inactive”.
Then `COc1ccc(CNC(=O)C2CCC(CNC(=O)[C@@H]3Cc4ccccc4CN3)CC2)cc1` (stereo partly drawn), with “inactive”.
`Nc1ccc(C(=O)Nc2ccc3c(O)cc(S(=O)(=O)O)cc3c2)cc1`: the AC50 result was “inactive”.
Consider `Cc1ccc(C(CC(=O)N2CCCCC2)c2ccccc2)c(O)c1C` (stereo not drawn), for which the AC50 result is “inactive”.
The entry for `Cn1c(=O)c2c(nc(SCC(=O)NCc3ccc4c(c3)OCO4)n2Cc2ccc(Cl)cc2)n(C)c1=O` is “inactive”.
For `Nc1ccc2c(O)cc(S(=O)(=O)O)cc2c1`, the AC50 result is “inactive”.
For `Cc1ccc(C(=O)O)cc1N1C(=O)c2cccc3c([N+](=O)[O-])ccc(c23)C1=O`, the AC50 result was “inactive”.
The figure for `Fc1ccc(C2=CC(c3ccc(Br)o3)n3ncnc3N2)cc1` (stereo not drawn) is 11.7 µM (active); for `O=C(OCC(=O)N1N=C(c2ccc(Cl)cc2)CC1c1ccco1)c1cccnc1` (stereo not drawn) it is “inactive”; for `CN(C)CCCNC(=O)c1ccccc1Oc1ccccc1` it is “inactive”.
Then `O=S(=O)(NCc1cccnc1)c1ccc(Cl)s1`, with “inactive”; and `Cn1c(Cl)c(C(=O)Nc2ccc(Cl)cc2)c2ccccc21`, with “inactive”.
The entry for `CC[C@H](C)[C@H](NC(N)=O)C(=O)Nc1ccc(NC(C)=O)cc1` is “inactive”.
For the compound `CNc1ccc2c3c(cccc13)C(=O)N(C)C2=O`, the half-maximal activity concentration (AC50) was 0.872 µM (active).
The entry for `CN1CCN(C(=S)c2ccc(N(C)C)cc2)CC1` is “inactive”; for `CCN(CC(=O)NCc1cccs1)C(=O)c1ccc(S(=O)(=O)Nc2ccccc2C)cc1` it is “inactive”.
`Cc1nn(Cc2c(F)c(F)c(F)c(F)c2F)c(C)c1NC(=O)c1ccnn1C`: the AC50 result was “inactive”.
As to `CC1(C)CCCN(C(=O)c2coc(=O)c(Br)c2)C1`, the AC50 result was “inactive”.
As for `CN1CCc2c(sc(NC(=O)c3ccc4ccccc4c3)c2C(N)=O)C1`, the AC50 result was “inactive”.
For `COc1ccc(N(C(=O)c2ccc(Cl)cc2)C2=CC3CCC(C2)N3C)cc1` (stereo not drawn), the AC50 result is “inactive”.
The entry for `O=C(CC1CCCC1)N1CCN(S(=O)(=O)c2ccccc2)CC1` is “inactive”; for `C=CCN1C(=O)/C(=c2\sc3nc(=O)c(Cc4ccccc4Cl)nn3c2=O)c2ccccc21` it is “inactive”; for `O=C(O)c1ccc(-n2cccc2/C=C2/NC(=O)N(c3cccc(Cl)c3)C2=O)cc1` it is “inactive”.
Regarding `Cc1cc2nc3c(=O)n(C4CCCCC4)c(=O)[nH]c3nc2cc1N`, the concentration at half-maximal activity (AC50) is 10.6 µM (active).
The figure for `COC(=O)C(NC(=O)C(C)NC(=O)OCc1ccccc1)C(C)C` (stereo not drawn) is over 35 µM; for `COC(=O)C1=COC(C)C2CN3CCc4c([nH]c5ccccc45)C3CC12` (stereo not drawn) it is “inactive”; for `O=C1/C(=C/c2ccco2)SC(=S)N1c1cccnc1` it is “inactive”.
Consider `O=c1cc(-c2ccc(O)c(O)c2)oc2cc(O[C@@H]3O[C@H](CO)[C@@H](O)[C@H](O)[C@H]3O)cc(O)c12`, for which the AC50 entry was “inactive”.
As for `CC(C(=O)O)N1C(=O)/C(=C/C=C/c2ccco2)SC1=S` (stereo not drawn), the AC50 result is “inactive”.
Turning to `CC1=[N+](C)N(c2ccccc2)C(=O)C1N=C/C=C/c1ccccc1` (stereo not drawn), the AC50 entry was “inactive”.
Then `C/C(=N/NC(=O)c1ccncc1)c1cc2ccc(O)cc2oc1=O`, with 0.343 µM (active).
Turning to `Cc1c(Cl)cccc1NS(=O)(=O)c1ccc2c(c1)C1C=CCC1C(c1ccc(C(=O)O)cc1)N2` (stereo not drawn), the AC50 result is “inactive”.
Then `Cc1cc2nc3c(=O)[nH]c(=O)[nH]c3nc2c([N+](=O)[O-])c1N`, with 2.41 µM (active); and `CCOc1ccc(S(=O)(=O)N(C)c2ccc(OCC(=O)NC3=NCCS3)cc2)cc1`, with “inactive”; and `O=C(/C=N/NC(=O)c1ccc(Cl)cc1Cl)c1ccccc1`, with “inactive”.
Take `Brc1c(CSc2nncc3ccccc23)nc2ccccn12`: the AC50 result was “inactive”.
